# High-throughput results as filed in PubChem.
# D1 antagonist: human D1 dopamine receptor antagonism. 360,000 tested, 3.2% active. HEK293 TREx D1 cells, calcium flux, dopamine EC80; hits give low values. P21728. activity change, negative = inhibition, % at 10 µM; in the data active means activity change below about -30%; further: on the % scale 0 is the no-effect control and ±100 the full control effect
# Target sequence (P21728 whole entry, looked up): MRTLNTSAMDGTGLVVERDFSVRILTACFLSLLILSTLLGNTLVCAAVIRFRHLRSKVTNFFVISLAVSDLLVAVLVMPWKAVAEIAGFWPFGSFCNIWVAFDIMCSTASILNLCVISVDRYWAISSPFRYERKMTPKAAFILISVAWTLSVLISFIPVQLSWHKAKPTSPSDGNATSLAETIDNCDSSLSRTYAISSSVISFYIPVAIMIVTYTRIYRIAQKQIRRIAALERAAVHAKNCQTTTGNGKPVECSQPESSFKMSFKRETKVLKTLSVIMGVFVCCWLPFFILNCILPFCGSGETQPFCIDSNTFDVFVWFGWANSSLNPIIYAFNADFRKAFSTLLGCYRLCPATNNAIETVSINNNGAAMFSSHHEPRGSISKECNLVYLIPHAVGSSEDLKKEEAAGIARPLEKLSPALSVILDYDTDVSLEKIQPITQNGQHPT
#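 Antagonism measured as reduced calcium response to an EC80 dopamine addition following 180 s compound pre-read; cells were inducible HEK293 Trex D1 plated overnight at 30 C, read kinetically at 1 cycle/sec.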
# D1 potentiator: enhances dopamine response at the human D1 receptor; HEK293 TREx D1 cells, calcium flux, dopamine EC20 potentiation; potentiation, % at 10 µM; P21728; AID 504651; 360,000 tested, 0.036% active; in the data active means potentiation above about 30%; further: 0% is about no effect
# TRHR agonist: activates the human TRH receptor; activation, % at 2 µM; TRHR cells, calcium flux fluo-8, FDSS agonist mode; P34981; 360,000 tested, 0.18% active; further: 0% is about no effect
#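 TRHR-expressing cells loaded with fluo-8 calcium dye; 23 nL library compound pin-transferred, kinetic FDSS fluorescence (Ex 480/Em 530) recorded about 180 s for agonist-induced calcium release, before a 10 nM TRH EC20 addition for potentiator mode.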
# Glioma ERSR ind: inducers of ER stress response in human glioma cells; U87-MG GRP78 promoter luciferase reporter, 16 h; Potency, µM, without a hit: at the highest dose activation, actives largely listed as activators; 420,000 tested, 0.02% active; active means well fitted activation curve with a large enough effect; further: potency means the concentration at half of the fitted maximal effect; series mostly up to about 76 µM; % of control where 0% means no effect; nearly all actives have a fitted effect of over 35% in size
#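 Stably transfected U87-MG glioma cells carrying a GRP78-based luciferase sensor; 16 h compound incubation. Luminescence end-point read 10 min after Bright-Glo addition at room temperature.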
# D1 agonist: human D1 receptor agonism. P21728. HEK293 T-REx D1 cells, calcium flux, agonist mode. activation, % at 2 µM. 360,000 tested, 1% active. AID 504660; further: 0% is about no effect
#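 Inducible HEK293 T-REx D1 cells, force-coupled to calcium signalling, were plated at 4000 cells/well with tetracycline and held overnight at 30 C. After no-wash calcium dye loading, compound-evoked calcium rise over 180 s flagged agonists.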
# TRHR enhancer: allosteric enhancers of human TRH receptor | P34981 | TRHR cells, fluo-8 calcium fluorescence, EC20 TRH enhancement | enhancement, % at 2 µM | 360,000 tested, 0.66% active; in the data active means enhancement above about 30%; further: 0% is about no effect
#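 TRHR-expressing cells loaded with fluo-8 calcium dye were read kinetically (ex 480/em 530) during compound addition, then stimulated with an EC20 of TRH (10 nM final). Enhancement of the Gq-mediated intracellular calcium response was scored.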
# * hit, by the source's call; . = not tested or not shown; ! = not active in a repeat. Compounds with a hit are over-represented: about 4% of the library has one in this group of screens. Unless noted, no stated cut-off is given here; in the data, active means activation above about 30%; inactive means the rest.
SMILES,D1 antagonist,D1 potentiator,TRHR agonist,Glioma ERSR ind,D1 agonist,TRHR enhancer
Cc1c2c(n3c(nc4ccccc43)c1C#N)N(CCN1CCOCC1)CC2,-37.5*,-2.0,2.7,-3.7%,-0.3,-3.7
Cc1c(OCC(=O)OC(C)(C)C)ccc2c3c(c(=O)oc12)CCC3,-13.3,-5.3,-0.7,5.0%,10.9,-1.0
O=C(Nc1ccc2c(c1)CCCN2C(=O)c1ccco1)c1cc([N+](=O)[O-])ccc1Cl,-42.3*,-19.9,0.0,-1.1%,1.1,-4.0
Cc1cc2oc(=O)cc(CN3CCC(C)CC3)c2cc1Cl,2.9,-7.5,0.2,3.3%,1.3,30.2*
O=C(CNc1cc([N+](=O)[O-])ccc1NCCO)Nc1cccc(S(=O)(=O)N2CCCCC2)c1,-5.2,-5.5,-0.3,-0.3%,0.5,-1.4
COCCC1CCCCN1C(=O)c1cc(COc2ccc(-n3cncn3)cc2)on1 (configuration not stated),-63.7*,-8.9,0.3,0.9%,17.5,-4.3
O=C(NNS(=O)(=O)c1ccc(Cl)cc1)c1sccc1-n1cccc1,.,.,.,-3.3%,.,.
CCN(C(=O)CCS(=O)(=O)c1cc2[nH]c(=O)c(=O)[nH]c2cc1C)c1ccccc1,-79.7*,-0.7,0.4,-3.1%,-0.1,3.3
CCN1C(=O)CC(N2CCC(C(=O)N3CCOCC3)CC2)C1=O (configuration not stated),24.8,2.6,-0.4,2.1%,-1.8,-3.2
CCCCOC(=O)n1c(SCC(=O)N(CC)CC)nc2ccccc21,1.9,-1.4,0.7,3.0%,3.8,-2.6
CCOC(=O)c1cnn(-c2ccccc2)c1-n1cccc1C(=O)C(=O)Nc1ccccc1,-15.5,-3.7,0.5,8.3%,2.4,5.5
Cc1ccc(C)c(NC(=S)NCc2ccccc2)c1,-36.3*,-7.6,-0.7,-1.6%,1.8,-9.6
CCCC(=O)NC(=S)Nc1ccc(S(=O)(=O)Nc2ccc(OCC)cc2)cc1,6.8,-7.6,2.9,1.7%,26.6,13.4
Cc1ccc(C(=O)N/C(=C/c2ccco2)C(=O)NCCCn2ccnc2)cc1,-23.7,-6.5,-1.0,-4.9%,2.9,0.7
CC(OC(=O)c1ccccc1NS(=O)(=O)c1cccc(C(F)(F)F)c1)C(=O)N(C)Cc1ccccc1 (configuration not stated),-7.0,3.1,0.5,-2.5%,5.3,-4.5
O=C(NCCCNc1ccc(C(F)(F)F)cc1[N+](=O)[O-])c1ccc(Cl)cc1,10.8,-3.5,-0.2,-3.3%,0.2,3.2
O=C(COC(=O)c1ccccc1NC(=O)c1ccco1)NC1CCCCC1,-7.9,-3.3,-0.7,-4.6%,1.8,3.5
Cc1cc(Br)ccc1NC(=O)c1ccc(NS(=O)(=O)c2c(C)noc2C)cc1,-5.4,-0.8,-1.0,-3.4%,-0.2,9.5
CN(C)c1ccc(C=C(c2nnnn2-c2ccccc2)c2nnnn2-c2ccccc2)cc1,13.9,-9.6,7.3,-5.1%,61.4*,4.0
O=C(Nc1ccc(Cl)cc1)Nc1ccc(N2CCOCC2)cc1,-16.1,-4.0,1.6,3.0%,8.6,4.9
CCCn1c(=O)c2sccc2n2c(CCCC(=O)NCc3cccnc3)nnc12,-14.7,0.5,0.6,1.6%,1.3,-7.7
O=C(NCc1ccc(F)cc1)C1CCCN(C(=O)Nc2ccccc2)C1 (configuration not stated),9.3,-0.2,-0.3,-3.9%,1.2,-1.0
COC(=O)c1cc(N2CCN(C)CC2)nc2ccccc12,13.0,0.8,5.4,0.7%,9.1,5.2
N#C/C(=C\c1ccc(OCCN2CCOCC2)cc1)C(=O)Nc1ccccc1,-30.2*,-7.4,1.0,1.1%,7.2,-0.7
O=C(Nc1cccc(Cl)c1Cl)c1ccco1,.,.,.,-0.4%,.,.
SMILES,D1 antagonist,D1 potentiator,TRHR agonist,Glioma ERSR ind,D1 agonist,TRHR enhancer
Cc1cc(NCc2ccccn2)nc2ccccc12,1.8,-8.1,-0.3,0.4%,0.3,-2.1
COc1ccc(C2c3c(oc4c(C)cc(C)cc4c3=O)C(=O)N2Cc2cccnc2)cc1OC (configuration not stated),-6.9,-2.5,-0.3,.,4.2,-0.6
COC1=C/C(=C/c2c(N)n3nc(CC(=O)N4CCCCC4)sc3nc2=O)C=CC1=O,-4.0,-5.0,23.0,-4.2%,21.6,2.5
O=C(CCl)Nc1ccccc1Sc1ccc(Cl)cc1,-9.8,-1.4,-0.5,-14.7%,1.9,-12.1
Cc1cccc(NC(=O)CCNS(=O)(=O)c2cccc3nonc23)c1,-49.5*!,-3.1,-1.0,-0.8%,2.9,3.9
COc1ccccc1C(=O)N1CCN(c2cccc(Cl)c2)CC1,-7.3,-4.2,-1.1,-6.3%,0.3,-3.2
O=C(NCc1ccc(Cl)cc1)C1CCN(c2nnc(N3CCCC3=O)s2)CC1,6.7,-13.4,-0.1,-0.7%,4.9,-5.4
O=C(/C=C/c1ccccc1)Nc1cccnc1Oc1ccccc1F,-39.3*,0.3,0.1,8.1%,9.1,4.3
O=C(Nc1ccc2c(c1)CCCN2C(=O)c1cccs1)c1c(F)cccc1Cl,-44.1*,-9.0,0.3,-8.7%,1.2,5.7
CCOC(=O)c1[nH]c(C)c(C(=O)OC(C)C(=O)Nc2ncc(Cl)cc2Cl)c1C (configuration not stated),5.3,-4.8,0.0,-0.4%,4.1,-3.1
COc1cccc(Nc2ccc(-n3ccnc3)nn2)c1,-66.5*,-8.4,-0.3,3.2%,-0.1,2.8
CN1CCN(c2ccc(S(=O)(=O)N3CCCCC3)cc2NC(=O)CCc2ccccc2)CC1,0.7,.,4.0,-3.5%,33.0*,-2.0
COc1ccc(OC)c(CCNC(=O)c2c(C)oc3ncn(C)c(=O)c23)c1,-30.6*,-7.2,2.2,-0.2%,0.7,-5.2
O=C(Oc1cc(-c2ccccc2)no1)c1ccc(F)cc1,-46.6*,0.1,-0.5,-6.1%,0.9,-3.3
NC(=O)C1CCN(C(=O)c2cc3n(n2)C(C(F)(F)F)CC(c2ccco2)N3)CC1 (configuration not stated),-40.1*,11.8,-0.1,-1.4%,-0.3,4.0
C[C@@H]1C=C(C(=O)N2CCN(Cc3ccc4c(c3)OCO4)CC2)O[C@H](OCCCCO)C1,-37.6*,-4.0,-0.9,0.3%,0.2,16.1
CCCC/C=C/C(NC(=O)c1ccc(C(=O)OC)cc1)c1ccccc1 (configuration not stated),.,.,.,-4.7%,.,.
O=C(CN1CCN(c2ccccc2O)CC1)NC(=O)NCc1ccco1,5.2,-1.9,-0.1,1.9%,-0.2,-11.5
CCN(CC)CCCn1c(C)cc2c(c1=O)C(c1ccccc1)C(C#N)=C(N)O2 (configuration not stated),-22.9,-6.9,0.3,-1.8%,0.2,3.1
CC(=O)N1C(c2ccccc2O)C[C@]2(C)CC(=O)NC12 (some centres not stated),9.2,1.2,0.5,-2.9%,2.3,36.0*
O=C1NC(=O)/C(=C/c2ccc(OS(=O)(=O)c3ccc(F)cc3F)cc2)N1,-30.9*,-1.0,-1.6,2.3%,5.6,5.3
